Test results from PubChem BioAssay AID952 (NMMLSC, 2007).
Out of some 190,000 compounds screened, about 45 (0.02%) were called active. Only a sample is shown. Unmarked numbers belong to inactive results. No stated cut-off is given here; in the data, active means inhibition above about 40%.

target: Bcl-2-like protein 2 (Homo sapiens) (UniProt Q92843); experiment: Bcl-W/Bim complex disruptors – biochemical, multiplexed, bead-based flow cytometry, primary screen (AID 952); settings: Bim peptide-Bcl-W binding, at 10 µM, stronger effect = higher value;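 further: 0% = bound tracer without compound and 100% = peptide blocker; higher means less fluorescent Bim peptide bound to Bcl-W beads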
Sequence (Q92843 whole entry, looked up): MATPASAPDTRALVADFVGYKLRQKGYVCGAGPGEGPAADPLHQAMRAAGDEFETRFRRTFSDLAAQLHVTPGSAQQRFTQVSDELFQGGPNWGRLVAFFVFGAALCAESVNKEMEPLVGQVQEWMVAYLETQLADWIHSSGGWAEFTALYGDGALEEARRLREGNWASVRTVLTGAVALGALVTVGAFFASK

Compound	inhibition [%]
CCOC(=O)NC(=O)/C(C#N)=C\c1ccccc1	-2
Cc1cc(C)cc(NC(=O)N2CCCCCCC2)c1	0
Cc1[nH]c2ccccc2c1C(=O)COC(=O)c1c(-c2ccccc2)noc1C	-1
COc1cc(SC#N)ccc1N=Cc1c(C)[nH]n(-c2ccc(C)cc2)c1=O	6
O=C(NCc1ccccc1)C1CCCN(c2nc3ccsc3c(=O)s2)C1 (stereo not given)	-4
CCN(CC)CC(=O)Nc1sc2c(c1C(=O)c1ccccc1C)CCC2	0
O=C(Nc1nnc(-c2ccco2)o1)c1ccc(S(=O)(=O)N2CCOCC2)cc1	0
Cc1nc(N2CCOCC2)sc1C(=O)NN	0
CC1CCN(C(=S)c2cccc([N+](=O)[O-])c2)CC1	0
N/C(=N\OC(=O)CCCC(=O)O)c1ncc(C(F)(F)F)cc1Cl	-1
Cc1ccc(SC(C)C(=O)NCc2ccc(F)cc2)cc1 (stereo not given)	0
Cc1ccc(Nc2cc(C)nc3c(C)ccc([N+](=O)[O-])c23)cc1	0
N#Cc1c(NC(=O)c2ccc(N3CCOCC3)c([N+](=O)[O-])c2)sc2c1CCCC2	-4
Cc1cc(C)nc(-n2nc(C)cc2NC(=O)c2ccc(F)cc2F)n1	1
CCc1nn(CCCN2CCN(c3cccc(Cl)c3)CC2)c(=O)n1CCOc1ccccc1	-5
C/C(=N/N1CCN(Cc2cccc3ccccc23)CC1)c1cccnc1	0
O=C1CC(c2cccc(Cl)c2)CC(O)=C1C=Nc1ccccc1 (stereo not given)	-5
Cc1cnc(C(=O)OCC(=O)N2CCc3ccccc32)cn1	0
CC(=O)C1(C)N(O)C(C)(C)C(c2cccs2)=[N+]1[O-] (stereo not given)	0
O=C(OCC(=O)c1cccs1)c1ccc([N+](=O)[O-])o1	0
O=C(CCl)N(Cc1cccc([N+](=O)[O-])c1)c1cccc(Cl)c1	1
c1ccc2c(c1)OCCOCCOCCO2	0

Compound	inhibition [%]
CCOc1cccc2c1OC1(CCCCC1)N1N=C(c3cccnc3)CC21 (stereo not given)	-4
CCCC(=O)Nc1ccc(C(=O)N/N=C/c2ccc[nH]2)cc1	-5
Cc1ccc(S(=O)(=O)N(C)C)cc1NC(=O)COC(=O)c1c(C)noc1C	0
Cc1cc(/C=N/NC(=O)c2cccnc2)c(C)n1CC(C)C	1
CC(=O)Nc1ccc(NC(=O)CSc2nnc(COc3ccccc3C)n2CC2CCCO2)cc1 (stereo not given)	-2
Cc1cc(C)n2nc(C(=O)N3CCN(Cc4ccc5c(c4)OCO5)CC3)nc2n1	-2
C/C(=N/Nc1ccc(Cl)cc1)c1cnnc(-c2ccccc2)n1	-1
O=C(O)/C=C/C(=O)NNc1ccc([N+](=O)[O-])cc1	5
CCOC(=O)c1cccc(NC(=O)CCOc2ccccc2)c1	-1
O=C(Cn1nnc2ccccc2c1=O)NCc1ccc(Cl)cc1	-1
CSc1nc2ccccc2c(=O)n1Cc1ccc(F)cc1	0
COc1ccc(NC(=S)NCC2CCN(c3ccc(OC)cc3)C2)cc1 (stereo not given)	0
CCOc1ccc(N2C(=O)/C(=C/c3ccc(C)o3)N(C)C2=S)cc1	4
O=c1[nH]n2c(-c3ccccc3)nc(O)c2c2ccccc12	-1
COc1ccc(C(C(=O)NC2CCCCC2)N(C(=O)CCl)c2ccccc2Cl)cc1 (stereo not given)	0
OC(CNCc1ccc(Cl)c(Cl)c1)c1ccccc1 (stereo not given)	0
O=C(COc1ccc(Cl)cc1[N+](=O)[O-])N1CCCCC1	3
Cc1nccn1CC(=O)N/N=C/c1ccc(O)c(O)c1	-5
CN(Cc1nc2ccc(F)cc2[nH]1)Cc1nc(CC2CC2)no1	-6
Nc1nnc(SCC(=O)OCc2ccc(Cl)c(Cl)c2)s1	3
CN(C)CCOc1cccc(Br)c1	-3
Clc1cc(-c2ccc(/C=N/n3cnnc3)o2)ccc1Br	0

Compound	inhibition [%]
CCC(=O)N(Cc1cc2ccccc2[nH]c1=O)c1ccc(OC)cc1	0
CCOC(=O)c1cnc2c(c(C)nn2CC)c1Cl	-1
CN(C)/N=C/c1cn(-c2ccccc2)nc1-c1cccnc1	1
Cc1cc(C)n(-c2ccc(C(=O)O)cc2[N+](=O)[O-])n1	0
CCCCNC(=O)C1CCC(CNS(=O)(=O)c2ccc(NC(C)=O)cc2)CC1 (stereo not given)	1
C=CCn1c(=NC(=O)c2cccs2)sc2cc(NC(C)=O)ccc21	0
O=C(NNC(=S)NCc1ccccc1)c1ccc(OC(F)F)cc1	1
CC(=O)c1cccc(-n2nnnc2SCC(=O)NNC(=O)C2CCCCC2)c1	0
CC(=O)c1cc(C#N)c(SCC(=O)Nc2nccs2)nc1C	-1
COCCNC(=O)c1ccc(-n2c(SCc3cccnc3)nc3ccccc3c2=O)cc1	-4
CCCCN(CC)CCNC(=O)CCNC(=O)Cn1ccc2ccccc2c1=O	-2
CCN(CC(=O)NCc1cccs1)S(=O)(=O)c1ccc(NC(C)=O)cc1	0
CN(CCC1CCOCC1)Cc1cn[nH]c1-c1ccc(-c2ccccc2)cc1	-1
O=C(NC(=S)N1CCN(Cc2ccccc2)CC1)c1ccccc1	-3
CCOC(=O)c1c(NC(=O)C(C)Sc2c[nH]c3ccccc23)sc2c1CCC2 (stereo not given)	-3
COc1cc(NC(=S)NCc2ccco2)c(OC)cc1Cl	-1
O=C(c1ccc(F)cc1)c1cn(Cc2ccc(F)cc2)c2cc3c(cc2c1=O)OCCO3	-4
COc1cc(C)c(S(=O)(=O)N2CCOCC2)c(C)c1C	-3
Cc1nnsc1C(=O)N/N=C/c1cccc(C(F)(F)F)c1	-2
CCOC(=O)c1[nH]c2c(c1-c1ccccc1)C(=O)CC(c1ccc(Cl)cc1)C2 (stereo not given)	-3
COc1ccc(N=C2SC(C(=O)Nc3ccc(F)cc3)CC(=O)N2C)cc1 (stereo not given)	0
